Data on 106 molecules can be found in PubChem BioAssay AID950 (NMMLSC, 2007).

Screen size: about 190,000 compounds; about 120 (0.063%) were called active. This is one part of a sample in which actives are shown more often than they occur. Unmarked numbers belong to inactive results. Cut-off read from the data, not from the text of the source: active = inhibition above about 40%; inconclusive = no clear call, values can overlap the other calls; inactive = below that.

In the assay the target is Apoptosis regulator Bcl-2 (Homo sapiens) (UniProt P10415). Nature of the assay: Bcl-2 and Bim peptide interaction disruptors – biochemical, multiplexed, human Bcl-2 family, primary screen (AID 950).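 Note: 0% = no compound wells with probe peptide and 100% = reference peptide inhibitor.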 The conditions noted are these: Bead-based flow cytometry, Bim peptide-Bcl-2 binding; at 10 µM; hits give high values. On the technique in general: A flow cytometer gives signals particle by particle.
Apoptosis regulator Bcl-2 (Homo sapiens), sequence (P10415 whole entry, looked up): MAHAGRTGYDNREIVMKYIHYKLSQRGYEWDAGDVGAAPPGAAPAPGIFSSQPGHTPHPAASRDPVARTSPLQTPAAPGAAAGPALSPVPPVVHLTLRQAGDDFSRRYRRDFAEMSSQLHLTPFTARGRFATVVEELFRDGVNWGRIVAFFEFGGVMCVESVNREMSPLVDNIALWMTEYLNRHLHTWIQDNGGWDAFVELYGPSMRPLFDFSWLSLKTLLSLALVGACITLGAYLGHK
Consider `CCOC(=O)C1CCN(c2ncnc3c2c(-c2ccccc2)cn3-c2ccc(C)cc2)CC1`, for which the inhibition (in general, the change of the read-out against control, counted positive when it falls) is -5%.
As for `Cc1ccc(C(=O)N2CC(=O)Nc3ccccc32)o1`, the figure is -6%; as for `O=C(COC(=O)Cn1cnc2ccccc21)Nc1cccc2c1C(=O)c1ccccc1C2=O`, -1%.
Take `COc1ccc2cc(-c3[nH]ncc3CNCCn3nc(C)cc3C)ccc2c1`: the inhibition is -2%.
`O=C(CC(=O)N/N=C\c1cccc(Cl)c1Cl)NCc1ccccc1`: the inhibition was -2%.
As for `CCc1ccc(NC(=O)Cn2nc(C)c([N+](=O)[O-])c2C)cc1`, the figure is -2%; as for `CCn1c(=O)cc(SCC(=O)NCCC2=CCCCC2)c2ccccc21`, 8%; as for `Cc1cc(C)c(C2C3=C(Nc4c2c(C)nn4-c2ccccn2)c2ccccc2C3=O)c(C)c1` (stereo unspecified), -2%.
In the case of `CC(=O)c1c(C)[nH]c(C(=O)OCC(=O)NCCC(C)C)c1C`, the inhibition is -3%.
Consider `CC(=O)Nc1ccc(OC(=O)COc2ccc(Br)cc2)cc1`, for which the inhibition is 0%.
Regarding `COc1cccc(CN(C)CC(=O)NCc2ccccc2Cl)c1OC`, the inhibition was 0%.
As for `CC(C)=CCN1CCN(Cc2ccc(Oc3ncccn3)cc2)CC1CCO` (stereo unspecified), the figure is 1%; as for `CSc1ccc(/C=N/NC(=O)c2cccc(Cl)c2)cc1`, -7%.
Regarding `COc1ccc(/C(C)=N/Nc2cc(C(F)(F)F)ccc2Cl)c(OC)c1`, the inhibition was 2%.
As to `Oc1ccc(/C=N/N(Cc2ccccc2)c2ccccc2)cc1`, the inhibition is -9%.
For `CCOn1c(=O)c(=O)n(O)c2ccccc21`, the inhibition was -1%.
As for `O=C(NCc1ccncc1)C(=O)NCc1ccco1`, the figure is -1%; as for `COc1ccc(N(CC(=O)Nc2ccc(C)cc2C)S(=O)(=O)c2ccccc2[N+](=O)[O-])c(OC)c1`, -1%; as for `COCCN(C(=S)Nc1ccccc1OC)C1CCN(C(C)C)CC1`, -1%.
For `CCCC1(C(=O)OC)NC(c2ccco2)C2C(=O)N(C)C(=O)C21` (stereo unspecified), the inhibition was -2%.
In the case of `O=C1CCCC2=C1C(c1cccs1)CC(=O)N2c1ccc(F)cc1` (stereo unspecified), the inhibition is 4%.
`O=C(c1ccc(Br)o1)N(c1ccccn1)C1CCCCC1`: the inhibition is -16%.
As for `Cc1cccc(Nc2nc3c(S(=O)(=O)c4ccccc4)nnn3c3ccccc23)c1C`, the figure is 0%.
In the case of `O=C(c1cccc(S(=O)(=O)N2CCCC2)c1)N(Cc1ccco1)C1CCS(=O)(=O)C1` (stereo unspecified), the inhibition was -3%.
As for `C/C(=N\NC(=O)c1cccnc1)c1ccc(-n2ccnc2)cc1`, the figure is -4%; as for `CCOC(=O)Cn1nnnc1C`, -3%.
For the molecule `CCOc1ccc(NC(=O)CC2C(=O)N(c3ccccc3)C(=O)N2CCOC)cc1` (stereo unspecified), the inhibition is 1%.
Consider `C#CCOCCOCCOCCNc1nc(N2CCN(C(=O)[C@H](C(C)C)n3cc(CCO)nn3)CC2)nc(N2CCN(C(=O)[C@H](C(C)C)n3cc(CCO)nn3)CC2)n1`, for which the inhibition was -3%.
`O=C(CSc1ccc(C(F)(F)F)cc1[N+](=O)[O-])NCCOc1ccccc1`: the inhibition was -7%.
In the case of `CCC(=O)Nc1ccc(Nc2nc(Cl)nc(Nc3ccc(NC(=O)CC)cc3)n2)cc1`, the inhibition was 0%.
For `C/C(=N\NC(=S)NC(C)C)c1ccc(C(C)(C)C)cc1`, the inhibition is -4%.
As to `Cc1cc(C)cc(C(=O)N2CCN=C2SCc2ccc([N+](=O)[O-])cc2)c1`, the inhibition was -3%.
In the case of `N/C(=N\OC(=O)c1ccc([N+](=O)[O-])cc1)c1ccccn1`, the inhibition was -3%.
As for `COc1ccc(-c2csc(NC(=O)c3ccc(N4C(=O)CCC4=O)cc3)n2)cc1OC`, the figure is -4%.
As for `CCCN(CCC)c1ccc(C(O)c2nnc(-c3ccccc3)o2)cc1` (stereo unspecified), the inhibition is -5%.
`CCOc1cc(/C=C2/C(=N)N3OC(C)=CC3=NC2=O)ccc1OC`: the inhibition was 2%.
In the case of `CC(C)CNC(=S)NC(=O)c1ccc(Cl)cc1`, the inhibition was 0%.
The figure for `Cc1cc(Cl)c(S(=O)(=O)NCC2CCCO2)cc1OCC(N)=O` (stereo unspecified) is 79% (active); for `CCOC(=O)COc1ccc([N+](=O)[O-])cc1` it is -1%.
As for `Cc1cc(NC(=O)CSCc2ccccc2C)no1`, the figure is -1%; as for `Fc1cccc(CSc2nnc3ccc(-c4ccncc4)nn23)c1`, 3%; as for `CN(CC(=O)Nc1ccccc1F)CC(=O)Nc1ccccc1Br`, -5%.
As for `COc1ccc(CN2CN(C3CCCC3)CSC2=S)cc1`, the inhibition was -4%.
As for `Nc1nc(SCC(=O)N2CCN(S(=O)(=O)c3ccc(Cl)cc3)CC2)n[nH]1`, the inhibition is -1%.
Take `O=C(/C=C/c1ccccc1Cl)Nc1ccc(S(=O)(=O)Nc2ncccn2)cc1`: the inhibition is -1%.
Consider `CCOC(=O)c1[nH]cnc1C(=O)Nc1ccccc1C`, for which the inhibition is 1%.
As to `COCCN(C(=O)C(C)C)c1nnc(-c2ccc(C(C)(C)C)cc2)s1`, the inhibition is -5%.
For the molecule `COc1ccc(NC(=S)NCc2cccs2)c(OC)c1`, the inhibition was -4%.
Take `O=C(N/N=C/c1ccccn1)c1ccc(S(=O)(=O)N2CCCCCC2)cc1`: the inhibition was 0%.
On to `COc1cccc(NC(=O)COC(=O)CCOc2ccccc2OC)c1`, for which the inhibition was -2%.
As for `CC1(C)CC(=O)C(C2c3ccccc3S(=O)(=O)c3ccccc32)C(=O)C1`, the inhibition is 0%.
`CC1(C)C(c2cccs2)=[N+]([O-])C2(CCCCC2=O)N1O` (stereo unspecified): the inhibition was -5%.
As for `COC(=O)c1cc(C)sc1NC(=O)CC1Nc2ccccc2NC1=O` (stereo unspecified), the figure is 0%.
For the molecule `CCOC(=O)C1CCN(C(=O)C2(NC(=O)Nc3cccc(F)c3)CCCCC2)CC1`, the inhibition is -2%.
Regarding `O=C(Nc1cccc(F)c1)N1C2CCC1CC(O)(c1cccnc1)C2` (stereo unspecified), the inhibition is 0%.
With `O=C(CNCc1ccco1)Nc1cc(S(=O)(=O)N2CCOCC2)ccc1N1CCCC1`, the inhibition is -2%.
For the molecule `COc1ccc(Br)cc1CN(C)CC(=O)Nc1cc([N+](=O)[O-])ccc1OC`, the inhibition was -9%.
On to `CSCc1cc(N2CCOCC2)nc(SCc2ccc(Cl)cc2Cl)n1`, for which the inhibition was -12%.
The figure for `O=C(CSc1ccc(-c2ccc(F)cc2)nn1)Nc1ccc2c(c1)OCCO2` is -6%.
Turning to `O=C(N/N=C1\CCSC1)c1cc(Cl)ccc1O`, the inhibition is 3%.
As to `Cc1ccnc(NC(=O)C(C)N2C(=O)c3ccccc3C2=O)c1` (stereo unspecified), the inhibition is 0%.
For `O=C(O)CCCCCNc1ncnc2ccc(Br)cc12`, the inhibition was 3%.
As for `CCCc1cc(=O)[nH]c(SCc2cc(=O)oc3c(C)c(C)ccc23)n1`, the inhibition was -3%.
The figure for `COc1ccc(/C=C/C(=O)OCC(=O)NCc2cccs2)cc1OC` is 0%; for `CCCn1c(C)cc(/C=C(\C#N)C(=O)OCC(=O)Nc2cc(OC)c(OC)c(OC)c2)c1C` it is -6%; for `COc1cc(NC(=O)c2ccccc2NS(=O)(=O)c2ccc(Cl)s2)cc(OC)c1` it is 12%.
With `COCCOC(=O)c1c(C)oc2cc(Br)c(OCC(N)=O)cc12`, the inhibition is 0%.
As to `C=CS(=O)c1sc(Cl)c(N2CCOCC2)c1[N+](=O)[O-]` (stereo unspecified), the inhibition is 14%.
`CNC(=O)c1[nH]cnc1C(=O)N[C@@H](CC(C)C)C(=O)OCc1ccccc1`: the inhibition was -3%.
`COc1cccc(CNC(=O)CCC2CCCN(C(=O)c3cc(C)[nH]n3)C2)c1` (stereo unspecified): the inhibition was -4%.
With `CN1CCN(CC(=O)Nc2cccc([N+](=O)[O-])c2)CC1`, the inhibition was -1%.
With `CCOC(=O)CCNC(=O)N1CCCC(C(=O)c2ccccc2SC)C1` (stereo unspecified), the inhibition was 2%.
For the molecule `C/C(CC(=O)Nc1ccc(C)cc1C)=N\NC(=O)C(C)C`, the inhibition was 0%.
On to `CCOCCCn1c(NN)nc2ccccc2c1=O`, for which the inhibition was -5%.
With `CC(NC(=S)Nc1ccccc1)C1COc2ccccc2O1` (stereo unspecified), the inhibition is -6%.
Consider `O=C(NN1C(=O)C2C3C=CC(C3)C2C1=O)c1ccco1` (stereo unspecified), for which the inhibition is -4%.
In the case of `CCOC(=O)c1sc(NC(=O)CSc2nc(O)c(Cc3ccccc3)c(=O)[nH]2)nc1C`, the inhibition was 0%.
For the molecule `CCC(NC(=O)c1ccccc1NC(=O)c1ccccc1)C(=O)NNC(=O)CSc1nc2ccccc2o1` (stereo unspecified), the inhibition is -6%.
Consider `CC12CN(NC(=O)c3ccc(Cl)cc3)C3(C#N)CC1CCC23C` (stereo unspecified), for which the inhibition is 0%.
`Cc1ccc(-c2nc(C#N)c(NCCCn3ccnc3)o2)cc1`: the inhibition is -2%.
The figure for `CCN(CC)CCCNC(=O)Cn1cnc2sc(C)c(S(=O)(=O)N3CCN(c4ncccn4)CC3)c2c1=O` is -3%.
For `O=C(Oc1c(-c2ccco2)oc2ccccc2c1=O)c1cccnc1`, the inhibition is -4%.
As for `O=C(NCc1ccc(Cl)cc1)NCc1ccc(Cl)cc1`, the figure is -4%.
As to `Nc1nnc(SCn2nnc3ccccc3c2=O)s1`, the inhibition is -5%.
For `Cc1ccc(C(NC(=O)N2CCCC2)C(Cl)(Cl)Cl)cc1F` (stereo unspecified), the inhibition was -1%.
Consider `O=C(NCc1ccccc1)C1=C[C@@H](C2CCCCC2)C[C@@H](OCc2ccc(CO)cc2)O1`, for which the inhibition is -1%.
Turning to `CCC1CCCCN1S(=O)(=O)Cc1ccccc1Cl` (stereo unspecified), the inhibition is 1%.
Consider `COc1cc2nc(CN(C)Cc3ccc(F)cc3)[nH]c(=O)c2cc1OC`, for which the inhibition is 14%.
In the case of `COc1cccc(NC(=O)CN(C)CC(=O)Nc2ccc3c(c2)CCC3)c1`, the inhibition is 0%.
Regarding `COC(=O)C1=C(C)N(C)C(=S)NC1c1cc(OC)ccc1OC` (stereo unspecified), the inhibition was -5%.
Consider `CC(=O)Nc1ccc(S(=O)(=O)NC2(C(F)(F)F)C(=O)Nc3c2c(=O)[nH]c(=O)n3Cc2ccccc2)cc1` (stereo unspecified), for which the inhibition was -4%.
The figure for `CCOC(=O)C1CCCN(C(=O)/C=C/c2ccc(OC)cc2)C1` (stereo unspecified) is -3%; for `CCOc1ccc(NC(=O)c2ccc(CSc3nnnn3C)cc2)cc1` it is -9%.
As for `COc1c(C)cc(C(=O)C2CCCN(S(=O)(=O)c3c(C)noc3C)C2)cc1C` (stereo unspecified), the inhibition was 0%.
Regarding `CCN1CCc2nc(NC(=O)c3cc(F)c(F)cc3Cl)sc2C1`, the inhibition was -5%.
With `COCCCNCCOCCOc1ccc(Cl)cc1Br`, the inhibition was 1%.
In the case of `C=CCc1ccccc1OCC(=O)N/N=C/c1ccccc1OCC`, the inhibition was -4%.
For `Cc1cccc(NC(=O)CN2C(=O)c3ccccc3C2=O)c1C`, the inhibition was 0%.
As for `Cc1ccc(OC(=O)CCC(=O)Nc2ccc(Br)cc2)cc1`, the inhibition was 0%.
Turning to `CC1COc2ccccc2N1S(=O)(=O)c1ccccc1` (stereo unspecified), the inhibition is -1%.
Regarding `CC(Sc1nnnn1C1CCCCC1)C(=O)O` (stereo unspecified), the inhibition was -2%.
On to `Cc1ccc(S(=O)(=O)NC2(C(F)(F)F)NC(=O)N(CCc3ccccc3)C2=O)cc1` (stereo unspecified), for which the inhibition is -1%.
Consider `COCCCNC(NC(=O)c1ccc(OC)cc1)C(Cl)(Cl)Cl` (stereo unspecified), for which the inhibition was 0%.
The figure for `O=C(C1CCCO1)N(c1ccc(F)cc1)C1C=CS(=O)(=O)C1` (stereo unspecified) is -2%.
The figure for `CCc1ccc(C2N3CC4([N+](=O)[O-])CN2CC([N+](=O)[O-])(C3)C4(C)C)cc1` (stereo unspecified) is -9%.
In the case of `CCc1nnc(NC(=O)CCN(c2ccc(C)cc2)S(=O)(=O)c2ccccc2)s1`, the inhibition is 0%.
